# PAX8 reporter = inhibitors of PAX8-driven TPO luciferase reporter, primary screen, RMG-I cells, single concentration. SteadyGlo, 24 h. inhibition, % at 12.6 µM. 360,000 compounds, 1.2% hits. AID 652154, 2013;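 active = mean replicate inhibition at least 60% with every replicate also reaching 60%; inconclusive = only one of the two criteria is met; inactive = mean below 60% and not all replicates reaching 60%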;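 also: luciferase light reporting Pax8 driven TPO promoter activity; plate controls were median of neutral control wells for no effect and mitoxantrone controls for full effect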
# LGR2 antag = inhibitors of bursicon-induced LGR2 CRE-luciferase signal, primary screen, cell-based, HEK293, CRE-luciferase reporter, bursicon stimulation; inhibition, % at 9.99 µM; Drosophila bursicon receptor LGR2 (rickets); 380,000 compounds, 0.35% hits; bursicon-stimulated, 4 h;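 active = drop in luminescence signal, shown as inhibition above about 50% in the replicate tests, limit read from the data, passing the limit was not always enough; inconclusive = probably only some replicates passing the limit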;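 also: agonist challenge used bursicon conditioned medium at about half maximal strength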
# TROY NFkB inh = inhibitors of TROY-driven NF-kB signaling, primary screen, Q293 LMP1-TROYcd cells, NF-kB luciferase, uHTS; 360,000 compounds, 0.98% hits; AID 1347056, 2019; Q293 LMP1-TROYcd NF-kB luciferase reporter, 4 h; inhibition, % at 10 µM;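 active = compounds whose plate-normalised and pattern-corrected inhibition of the luciferase reporter signal at the single screening dose is 50% or more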
# LMP1 NFkB inh = EBV LMP1-driven NF-kappaB luciferase reporter inhibitors, primary screen, cell-based, luminescence, single point; LMP1-induced NF-kappaB luciferase reporter cells; inhibition, % at 12.5 µM; 350,000 compounds, 0.69% hits; in the data active = inhibition above about 41%; inconclusive = no clear call, values can overlap the other calls;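 also: 0% = neutral control wells and 100% = reference inhibitor control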
# EWS-Fli inh = EWS/Fli-driven NR0B1 reporter inhibitors, primary screen, A673 cells, NR0B1 luciferase, luminescence, MLPCN library; viability-normalised; inhibition, % at 12.6 µM; 350,000 compounds, 0.67% hits; AID 651661, 2012;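 active = mean inhibition of at least 50% after viability correction, with every replicate also passing that limit; inconclusive = mean reaches 50% but only one of two replicates passes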;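 also: firefly luciferase signal divided by Alamar Blue viability fluorescence both relative to DMSO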
# TWEAK Fn14 block = inhibitors of TWEAK-Fn14 signaling, primary screen, luciferase reporter cells, uHTS | 360,000 compounds, 2% hits | TWEAK-stimulated Fn14 reporter cells, luciferase luminescence, 8 h | inhibition, % at 10 µM; in the data active = inhibition above about 50%
# Numbers without * were called inactive; ? = inconclusive; · = no result shown. In the library only some 3.2% were active in any assay of this set; here they are far more common.
SMILES,PAX8 reporter,LGR2 antag,TROY NFkB inh,LMP1 NFkB inh,EWS-Fli inh,TWEAK Fn14 block
COc1cc(Cn2c3ccc(NC(=O)NCc4ccc(F)cc4)cc3c(=O)n2C)ccc1F,36,0,-20,·,51*,10
C[C@H](CO)N1C[C@H](C)[C@H](CN(C)Cc2ccc(Cl)c(Cl)c2)OCCCC[C@H](C)Oc2ccc(NC(=O)Nc3ccc(C(F)(F)F)cc3)cc2C1=O,88*,19,·,·,4,·
CCC(C)(NC(=O)c1ccc2c(c1)OCO2)C(=O)NC1CCCCC1 (configuration not stated),21,-11,7,1,-2,51*
O=C(COc1ccccc1)Nc1cccc(-c2nn[nH]n2)c1,-14,5,-26,-10,6,-7
CCC1CSC(Nc2ccc(C(=O)/C=C/c3ccc(Oc4ccccc4)cc3)cc2)=N1 (configuration not stated),·,-21,-36,-12,·,14
O=C(N/N=C/c1ccc(-c2cccc(C(F)(F)F)c2)o1)c1ccccc1Br,·,·,65*,-7,·,59*
COCC(=O)Nc1ccc2c(c1)OC[C@H](C)N(C(=O)c1ccccn1)C[C@@H](C)[C@@H](OC)CN(C)C2=O,11,10,·,·,-3,·
O=C(CN1C(=O)NC2NC(=O)NC21)NN=C1CCCC1 (configuration not stated),83*,10,1,-1,-7,24
Cc1ccc(-n2c(SCC(=O)N3CCCc4ccccc43)nnc2-c2cccnc2)c(C)c1,-30,10,-11,0,-2,-15
O=C(OCc1nc2ccccc2s1)[C@@H]1CCCN1S(=O)(=O)c1ccccc1F,·,·,29,77*,·,-6
CCOC(=O)c1csc(NC(=O)c2ccccc2)n1,-182,-51,-68,-27,4,4
COc1cc(CNn2cnnc2)ccc1OCC(=O)NC1CCCCC1,·,·,-22,-5,·,12
CCc1nnc(NC(=O)c2ccc(S(=O)(=O)N3CCOCC3)cc2)s1,-12,27,-15,78*,16,0
Oc1ccccc1-c1cc(-c2ccccc2)no1,·,-15,-32,-66,·,40
O=C1CSC(c2ccc(F)cc2)N1c1nc2ccccc2s1 (configuration not stated),0,-6,-20,62*,·,-17
CC12CCC(=O)N1C(C(=O)Nc1cccc(S(=O)(=O)N3CCCCCC3)c1)CS2 (configuration not stated),5,24,9,2,6,-12
COc1ccc(Nc2nc3ccc(C)cc3cc2C#N)c(OC)c1,-1,·,-21,-13,-17,85*
CC(C)c1nnc(NC(=O)CCS(=O)(=O)c2nc(-c3cccs3)cc(C(F)(F)F)n2)s1,·,·,50*,-5,·,62*
CC1(C(=O)Nc2ccc3c(c2)OCCO3)CCN1C(=O)c1ccccc1CCc1ccccc1 (configuration not stated),1,11,35,·,19,69*
COc1ccc(OC)c(N/C=C/C(=O)c2ccccc2)c1,78*,96*,81*,72*,81*,101*
Cc1ccc2c(c1)/C(=C/c1ccccc1F)C(=O)N2,-53,8,-29,-7,6,11
Cc1ccc(S(=O)(=O)N(C)C[C@@H]2OCCCC[C@@H](C)Oc3ccc(NC(=O)Nc4ccc(F)cc4)cc3C(=O)N([C@H](C)CO)C[C@@H]2C)cc1,-20,·,·,·,-2,·
C[C@@H]1CCCCO[C@@H](CN(C)C(=O)Nc2ccc(F)cc2)[C@H](C)CN([C@H](C)CO)C(=O)c2cc(NC(=O)NC3CCCCC3)ccc2O1,59,5,·,·,-8,·
O=c1cc(-c2ccco2)oc2c1ccc1ccccc12,-1,·,-47,-3,·,-26
C=CC(=O)Nc1cccc(Nc2nc(N[C@H]3CC[C@H](N(C)C)CC3)nc3c2ncn3C(C)C)c1,·,·,77*,92*,·,99*
SMILES,PAX8 reporter,LGR2 antag,TROY NFkB inh,LMP1 NFkB inh,EWS-Fli inh,TWEAK Fn14 block
N#Cc1cccc(-c2ccc([C@@H]3[C@@H](CO)N4CCCCN(Cc5ccccc5F)C[C@@H]34)cc2)c1,-16,-4,·,·,14,·
CN(c1cccc(NC(=O)CN(c2ccc(F)cc2)S(C)(=O)=O)c1)S(C)(=O)=O,-7,10,-21,-7,6,2
Cc1[nH]nc(-c2cccnc2)c1N=NN(C)C,71*,29,33,11,55*,22
C[C@@H]1CN([C@@H](C)CO)C(=O)c2cc(NC(=O)Cc3cn(C)c4ccccc34)ccc2O[C@@H]1CN(C)C(=O)Nc1cccc2ccccc12,·,20,·,·,4,·
Oc1ccc(C[C@H]2CNC(=S)N2CC2CCCN2C[C@H](Cc2ccc(O)cc2)N2C[C@H](Cc3ccc(O)cc3)N(CC3CCCCCC3)C2=S)cc1 (some centres not stated),99*,10,35,-27,42,89*
CCOC(=O)N/N=C/c1ccc(N(CC)CC)cc1O,-39,-70,-32,-14,·,-53
CNC[C@@H]1Oc2cc(C#CCN(C)C)ccc2S(=O)(=O)N([C@@H](C)CO)C[C@H]1C,·,-4,·,·,4,·
CCOc1ccc(-c2cn3ccccc3n2)cc1,-14,74*,-6,33,48,62*
CNc1nc(C(=O)O)nc(N2CCOCC2)n1,·,4,11,-12,-4,9
Nc1nnc(CCS(=O)(=O)c2cc(Cl)ccc2Cl)s1,·,·,2,-2,·,3
COC(=O)c1cc(OC)c(OC)cc1N=CC1=C(O)CC(C)(C)CC1=O,·,-20,-9,-4,·,56*
CNc1c2cccc(C)c2nc2c(C(=O)NCCN(C)C)cccc12,36,16,-70,91*,58*,1
C[C@H](CO)N1C[C@H](C)[C@@H](CN(C)Cc2ccc(-c3ccccc3)cc2)Oc2ccc(NC(=O)Cc3ccccc3)cc2C1=O,·,24,·,·,-5,·
C[C@H]1CN([C@@H](C)CO)S(=O)(=O)c2ccc(-c3cccc(C(=O)N(C)C)c3)cc2O[C@H]1CN(C)Cc1ccc2c(c1)OCO2,-7,-15,·,·,-3,·
CC(C)c1[nH]nc2c1C(c1cccnc1)C(C#N)=C(N)O2 (configuration not stated),·,·,13,10,·,60*
O=c1[nH]nc(-c2ccccc2)c2ccccc12,-17,-1,-13,0,-5,1
O=C(CCc1nc(-c2ccc(Cl)cc2)no1)NCc1ccccc1CN1CCOCC1,1,-10,84*,-6,4,0
CC(C)NC(=O)c1ccc(-c2cccc(C(F)(F)F)c2)o1,·,7,-69,-12,·,-23
CCCNC(=O)[C@H]1[C@H](CO)[C@H]2Cn3c(ccc(-c4ccc(F)cc4)c3=O)[C@H]2N1CC,·,-11,·,·,5,·
Cc1nn(CC(=O)c2ccccc2Cl)c(C)c1[N+](=O)[O-],-166,-64,57*,-20,-35,52*
CCCC#Cc1ccc([C@@H]2[C@H]3CN(S(=O)(=O)c4ccccc4F)CCCCN3[C@H]2CO)cc1,95*,20,·,·,18,·
CCCN(C)C[C@@H]1OCCCC[C@@H](C)Oc2ccc(NS(=O)(=O)c3ccc(C)cc3)cc2C(=O)N([C@H](C)CO)C[C@@H]1C,-14,-3,·,·,·,·
